Out of some 16,000 compounds screened, about 5,800 (36%) were called active. Inconclusive results (about 23%) are left out. This is one part of the list. A number with no mark means an inactive call. The call rests on the fitted dose curve; in most records, active means well fitted curve in the direction sought with a large enough effect; inconclusive means small, poorly fitted or top-dose-only effect, or effect the other way; inactive means no such curve, though single readings can be large or run the other way.
On the % scale 0 is the no-effect control and ±100 the full control effect.

The target in the assay is Cytochrome P450 2C19 (Homo sapiens) (UniProt P33261). As to the kind of experiment: Cytochrome panel assay with activity outcomes. The conditions noted are these: recombinant CYP, pro-luciferin dealkylation, luminescence, p450-cyp2c19; series mostly up to 57.1 µM; activity, negative = inhibition: at the top concentration.
Cytochrome P450 2C19 (Homo sapiens), sequence (P33261 whole entry, looked up): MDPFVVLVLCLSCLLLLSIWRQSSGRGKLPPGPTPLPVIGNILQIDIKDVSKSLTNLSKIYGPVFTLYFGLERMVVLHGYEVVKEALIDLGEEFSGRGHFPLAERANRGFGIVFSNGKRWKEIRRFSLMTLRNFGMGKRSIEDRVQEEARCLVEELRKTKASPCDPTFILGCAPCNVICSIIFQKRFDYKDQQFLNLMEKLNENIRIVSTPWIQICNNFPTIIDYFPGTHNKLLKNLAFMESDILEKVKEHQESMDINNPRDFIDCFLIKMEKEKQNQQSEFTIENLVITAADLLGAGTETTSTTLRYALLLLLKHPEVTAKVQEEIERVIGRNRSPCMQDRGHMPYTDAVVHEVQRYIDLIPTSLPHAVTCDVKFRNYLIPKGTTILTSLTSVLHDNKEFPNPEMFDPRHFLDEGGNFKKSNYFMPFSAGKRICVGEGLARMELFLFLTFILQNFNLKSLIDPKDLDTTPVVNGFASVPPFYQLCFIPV
As to `N[C@H](C(=O)O)[C@H](O)C(=O)O`, the “activity, negative = inhibition” value is -18%.
One may read the AC50 as the concentration giving half of the maximal activity seen. Regarding `C=Cc1c(C)c2cc3nc(cc4[nH]c(cc5nc(cc1[nH]2)C(C)=C5CCC(=O)O)c(CCC(=O)OC)c4C)[C@@]1(C)C3=CC=C(C(=O)OC)[C@H]1C(=O)OC` (tested in a mixture with another compound), the concentration at half-maximal activity (AC50) was 1.26 µM (active).
As to `COc1ccc(C(C(=O)NC2CCCCC2)N(C(=O)Cc2c[nH]c3ccccc23)c2ccc(NC(C)=O)cc2)cc1OC` (configuration not stated), the half-maximal activity concentration (AC50) is 10 µM (active).
Turning to `CC1=NN(c2ccccc2)C(=O)[C@@H]1N=Nc1ccc(S(N)(=O)=O)cc1`, the activity, negative = inhibition was 20.1% [at 11.4 µM].
On to `COc1cc(O)oc1C=Nc1ccc(C(F)(F)F)cc1`, for which the AC50 was 7.08 µM (active).
On to `CC(C)(SCc1ccccc1)[C@H](N)C(=O)O`, for which the activity, negative = inhibition was 1.45% [at 11.4 µM].
With `CSc1nncc(-c2ccc(F)c(F)c2)n1`, the AC50 was 11.2 µM (active).
`C[C@@](N)(C(=O)O)c1ccc(S(=O)(=O)O)cc1`: the “activity, negative = inhibition” value was -24.8%.
Take `Cc1cccc(CNc2ncnc3ccc(-c4ccc5c(c4)OCO5)cc23)c1`: the concentration at half-maximal activity (AC50) was 5.01 µM (active).
Regarding `CCC(C)NC(=O)CCS(=O)(=O)c1ccc(Br)s1` (configuration not stated), the concentration at half-maximal activity (AC50) was 5.01 µM (active).
In the case of `COc1c(O)cc2c(c1O)[C@@H]1O[C@@H](CO)[C@@H](O)[C@@H](O)[C@@H]1OC2=O`, the activity, negative = inhibition was 32.9% [at 25.6 µM].
For the molecule `O=C1Nc2ccccc2/C1=N/c1sc2c(c1C(=O)NCCc1ccccc1)CCCC2`, the half-maximal activity concentration (AC50) was 2.51 µM (active).
Regarding `COc1cc(O)oc1C=Nc1ccc(Cl)cc1`, the AC50 is 6.31 µM (active).
For `CCOc1ccc(CN(C(=O)c2oc3ccccc3c2C)C2CCS(=O)(=O)C2)cc1` (configuration not stated), the AC50 was 1.41 µM (active).
Regarding `COCC(=O)N1CCC2(CCCN(C(=O)Nc3cccc(C#N)c3)C2)CC1`, the “activity, negative = inhibition” value was 16.8%.
As for `CCC(c1nnnn1CC1CCCO1)N(CCN1CCOCC1)Cc1cc2cc(C)ccc2[nH]c1=O` (configuration not stated), the “activity, negative = inhibition” value is 1.58%.
On to `Cn1cccc1C(=O)N1CCC2(CC1)CCN(C(c1ccccc1)c1ccccc1)CC2`, for which the “activity, negative = inhibition” value is -14.1%.
Still for that read-out and setting: the figure for `CN(C)c1ncc2nc(-c3ccc(F)cc3)c(=O)n(C3CC3)c2n1` is -35.1%; for `CO[C@H]1COC(=O)C/C=C\[C@@H](C)COC(=O)[C@H]2CCCN2C(=O)C/C=C\[C@H]1C` it is -21.9% [at 11.4 µM].
`COC(=O)c1ccc(OCC2c3cc(OC)c(OC)cc3CCN2C(=O)C2CC2)cc1` (configuration not stated): the AC50 is 2.51 µM (active).
In the case of `CCOC(OCC)P(=O)(O)CCCNCc1ccc(Cl)c(Cl)c1`, the “activity, negative = inhibition” value was 12.9%.
Take `O=C(c1ccncc1)N1CCC2(CCCN(C(c3ccccc3)c3ccccc3)C2)CC1`: the concentration at half-maximal activity (AC50) is 10 µM (active).
On to `CN1CCN(c2ncc3nc(-c4cccs4)c(=O)n(C[C@H]4CCCO4)c3n2)CC1`, for which the “activity, negative = inhibition” value was -16.1%.
Take `CSc1ccc(CNc2ccccc2)cc1`: the AC50 is 0.631 µM (active).
Consider `COCCn1c(=O)cnc2cnc(Oc3ccc(OC)cc3)nc21`, for which the “activity, negative = inhibition” value was -29.1%.
For the molecule `Cc1ccc(-c2nn(-c3ccccc3)cc2CSC(=N)N)cc1`, the AC50 is 8.91 µM (active).
On to `COc1ccc(Oc2ncc3nc(-c4cccc(C#N)c4)c(=O)n(Cc4cccc(OC)c4)c3n2)cc1`, for which the AC50 entry was “inactive”.
Take `NC(=O)c1ccc[n+](CC(=O)OCCC23CC4CC(CC(C4)C2)C3)c1`: the “activity, negative = inhibition” value was -28.6%.
Same read-out and setting: for `Cc1c2c(nc3ccccc13)-c1cccc(=O)n1C2` the value was -10.1%.
Same read-out and setting: the figure for `COc1cccc(Nc2ncc3ncc(=O)n(C4CC4)c3n2)c1` is -14%.
Take `COc1ccccc1CN1CCCC2(CCNCC2)C1`: the “activity, negative = inhibition” value was -24.4%.
On to `Brc1ccc(-c2nnc(-c3cccc(Br)c3)o2)cc1`, for which the “activity, negative = inhibition” value is -11.7%.
As to `CN(C)c1ncnc2ccc(-c3ccccc3C#N)cc12`, the “activity, negative = inhibition” value was -19.8%.
In the case of `Cc1ccc2c(c1)N(CC(=O)NC1CCCc3ccccc31)C(=O)CO2` (configuration not stated), the concentration at half-maximal activity (AC50) was 2.51 µM (active).
`Cc1cc(C)c(C#N)c(SCS(=O)c2ccc(C(C)(C)C)cc2)n1` (configuration not stated): the AC50 was 3.16 µM (active).
Regarding `c1ccc(CSc2ncnc3c2sc2nc(N4CCOCC4)c4c(c23)CCCC4)cc1`, the concentration at half-maximal activity (AC50) is 7.08 µM (active).
With `CCOc1cc(NC(=O)C2CCCCC2)c(OCC)cc1NC(=O)c1ccco1`, the half-maximal activity concentration (AC50) is 7.94 µM (active).
With `CN1C[C@H](c2ccccc2)C(O)([C@]2(c3ccccc3)CN(C)C[C@@H](c3ccccc3)C2=O)[C@H](c2ccccc2)C1` (some centres not stated), the activity, negative = inhibition is 7.29% [at 11.4 µM].
As for `Cc1nc2cnc(N3CCN(C)CC3)nc2n(CCc2ccccc2)c1=O`, the AC50 is 5.01 µM (active).
On the same count and under the same terms, for `CC(=C\C(=O)O)/C(=C/c1ccccc1)C(=O)O` the value was “inactive”.
As to `C[N+](C)(C)c1ccc([C@H](N)C(=O)O)cc1`, the activity, negative = inhibition is -19.4% [at 11.4 µM].
Consider `COc1cc(Br)cc2cc(C(=O)NCC3CCCO3)c(=O)oc12` (configuration not stated), for which the AC50 is 0.398 µM (active).
`O=C1c2ccccc2C(=O)N1C[C@]1(C(=O)O)NCCS1(=O)=O`: the activity, negative = inhibition was -9.77% [at 11.4 µM].
For `Cc1cc(N2CCOCC2)nc2ccc(Cc3ccc4nc(N5CCOCC5)cc(C)c4c3)cc12`, the activity, negative = inhibition is -39.6% [at 11.4 µM].
Take `c1cncc(-c2cncnc2-n2ccnc2)c1`: the “activity, negative = inhibition” value was -34.8%.
For the molecule `O=c1c(-c2cccs2)nc2cnc(Oc3ccccc3)nc2n1Cc1cccs1`, the “activity, negative = inhibition” value is 6.36%.
In the case of `COc1ccc(N2CC(C(=O)Nc3cc(C)on3)CC2=O)cc1` (configuration not stated), the AC50 entry is “inactive”.
As for `CCN(CC)S(=O)(=O)c1ccc(NC(=O)COC(=O)c2ccc(Br)o2)cc1`, the AC50 is 11.2 µM (active).
The same measure, in the same setting: the figure for `CN=c1nc(-c2ccccc2)n(-c2ccccc2)s1` is 3.16 µM (active).
For the molecule `COc1ccc(CC(=O)NCc2ccccn2)cc1OC`, the AC50 was 28.2 µM (active).
`CN(C)c1ncc2ncc(=O)n(CCC#N)c2n1`: the “activity, negative = inhibition” value was -36.6%.
Consider `N#CCCn1c(=O)c(-c2cccc(C#N)c2)nc2cnc(Oc3cccc(Cl)c3)nc21`, for which the “activity, negative = inhibition” value is -21.1%.

The values above are taken from PubChem BioAssay AID1851 (National Center for Advancing Translational Sciences (NCATS), 2009).
